The text below walks through data of PubChem BioAssay (NCATS).

Experiment [1] addresses Cytochrome P450 2C9 (Homo sapiens) (UniProt P11712). Kind of experiment: qHTS Assay for Inhibitors and Substrates of Cytochrome P450 2C9 (AID 883). Also: nearly all actives have a fitted effect of over 60% in size. As to activity change, negative = inhibition: % is scaled to controls: 0 for no effect and ±100 for the full control effect. Summed up: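 Luminescent read-out of deoxyluciferin hydroxylation, normalized to 57uM sulphaphenazole (AC100). Reaction: 10nM enzyme, 100uM Luciferin-H (equal to KM), 25mM KPO4, 10 min compound preincubation, then 60 min with NADPH regeneration, both at 37C.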
(In general: qHTS replaces the single test concentration by a dilution series.)

Experiment [2] concerns the target Cytochrome P450 3A4 (Homo sapiens) (UniProt P08684). The experiment in a line: qHTS Assay for Inhibitors and Substrates of Cytochrome P450 3A4 (AID 884). Also: nearly all actives have a fitted effect of over 50% in size. As to activity change, negative = inhibition: series mostly up to about 57 µM; % is scaled to controls: 0 for no effect and ±100 for the full control effect. Summed up: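 Luminescent readout of luciferin produced by CYP3A4 (20 nM) dealkylation of Luciferin-PPXE, 25 uM (its KM). NADPH-driven reaction ran 60 min at RT after 10 min compound preincubation; data scaled to 57 uM ketoconazole as 100% inhibition.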

Experiment [3] concerns the target Cytochrome P450 2C19 (Homo sapiens) (UniProt P33261). The experiment in a line: qHTS Assay for Inhibitors and Substrates of Cytochrome P450 2C19 (AID 899). Also: nearly all actives have a fitted effect of over 60% in size. In a few lines: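 Luminescence readout of luciferin formed from 10uM Luciferin-H EGE (KM level) by 5 nM CYP2C19 in 50mM KPO4. 60 min NADPH-driven reaction at 37C after 10 min compound preincubation; data scaled to 57uM ketoconazole inhibition.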

The target in experiment [4] is Cytochrome P450 3A4 (Homo sapiens) (UniProt P08684). Kind of experiment: qHTS Assay for Activators of Cytochrome P450 3A4 (AID 885). Also: nearly all actives have a fitted effect of over 65% in size. Summed up: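 Human CYP3A4 dealkylates Luciferin-PPXE to luciferin, which luciferase detection converts to light. Substrate was at its KM (25uM), buffer 200mM KPO4, reaction 60 min at RT.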
For experiment [5], the target named is Cytochrome P450 2D6 (Homo sapiens) (UniProt P10635). The experiment in a line: qHTS Assay for Inhibitors and Substrates of Cytochrome P450 2D6 (AID 891). Also: nearly all actives have a fitted effect of over 60% in size.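 As to activity change, negative = inhibition: luciferin methyl ether substrate demethylated by CYP2D6 with NADPH regeneration; % is scaled to controls: 0 for no effect and ±100 for the full control effect.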 In a few lines:
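Luminescent read-out of luciferin formed by 5 nM human CYP2D6 demethylating 30 uM Luciferin-ME EGE (Km level) over 60 min at room temperature after NADPH regeneration addition. Data normalized to full inhibition by 1.43 uM quinidine.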

Each structure is given as a SMILES string. Where “and” joins values, the source holds several entries; their conditions need not be identical. Equal entries are not always repeated. Values without a mark were called inactive. Results filed as inconclusive are left out. Calls of active or inactive are those of the source. Calls follow the shape of the dose curve; as a rule, active = well fitted curve in the direction sought with a large enough effect; inconclusive = small, poorly fitted or top-dose-only effect, or another doubt; inactive = no such curve, though single readings can be large; an effect the other way counts as inactive or inconclusive.
Potency is read from the fitted curve at half-maximal effect.

Cytochrome P450 2D6 (Homo sapiens), sequence (P10635 whole entry, looked up): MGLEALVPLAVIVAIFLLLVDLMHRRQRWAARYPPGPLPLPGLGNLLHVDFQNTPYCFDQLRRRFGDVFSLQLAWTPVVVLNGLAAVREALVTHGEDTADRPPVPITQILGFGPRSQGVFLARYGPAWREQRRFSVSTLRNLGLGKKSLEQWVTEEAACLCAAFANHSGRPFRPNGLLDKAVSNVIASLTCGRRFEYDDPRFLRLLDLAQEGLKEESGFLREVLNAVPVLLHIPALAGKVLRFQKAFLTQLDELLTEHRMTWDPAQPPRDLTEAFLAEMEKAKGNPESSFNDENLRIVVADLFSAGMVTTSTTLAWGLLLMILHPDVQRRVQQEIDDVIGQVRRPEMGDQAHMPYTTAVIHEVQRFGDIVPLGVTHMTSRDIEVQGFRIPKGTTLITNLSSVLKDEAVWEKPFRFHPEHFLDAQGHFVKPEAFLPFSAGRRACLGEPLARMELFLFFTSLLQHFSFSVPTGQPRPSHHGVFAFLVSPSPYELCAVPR
Cytochrome P450 3A4 (Homo sapiens), sequence (P08684 whole entry, looked up): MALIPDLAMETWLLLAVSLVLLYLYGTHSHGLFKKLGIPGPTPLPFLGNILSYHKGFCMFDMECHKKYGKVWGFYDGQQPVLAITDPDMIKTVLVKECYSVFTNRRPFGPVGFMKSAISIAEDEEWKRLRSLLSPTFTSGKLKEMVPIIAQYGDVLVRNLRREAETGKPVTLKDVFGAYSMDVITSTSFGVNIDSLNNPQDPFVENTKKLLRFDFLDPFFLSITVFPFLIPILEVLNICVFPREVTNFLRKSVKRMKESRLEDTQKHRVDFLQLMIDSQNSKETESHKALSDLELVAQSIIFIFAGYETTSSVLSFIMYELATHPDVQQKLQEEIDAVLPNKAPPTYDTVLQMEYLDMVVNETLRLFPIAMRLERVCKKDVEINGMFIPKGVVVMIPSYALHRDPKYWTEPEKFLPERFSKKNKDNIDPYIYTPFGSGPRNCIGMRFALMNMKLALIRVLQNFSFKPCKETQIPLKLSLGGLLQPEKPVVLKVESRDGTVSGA
Cytochrome P450 2C19 (Homo sapiens), sequence (P33261 whole entry, looked up): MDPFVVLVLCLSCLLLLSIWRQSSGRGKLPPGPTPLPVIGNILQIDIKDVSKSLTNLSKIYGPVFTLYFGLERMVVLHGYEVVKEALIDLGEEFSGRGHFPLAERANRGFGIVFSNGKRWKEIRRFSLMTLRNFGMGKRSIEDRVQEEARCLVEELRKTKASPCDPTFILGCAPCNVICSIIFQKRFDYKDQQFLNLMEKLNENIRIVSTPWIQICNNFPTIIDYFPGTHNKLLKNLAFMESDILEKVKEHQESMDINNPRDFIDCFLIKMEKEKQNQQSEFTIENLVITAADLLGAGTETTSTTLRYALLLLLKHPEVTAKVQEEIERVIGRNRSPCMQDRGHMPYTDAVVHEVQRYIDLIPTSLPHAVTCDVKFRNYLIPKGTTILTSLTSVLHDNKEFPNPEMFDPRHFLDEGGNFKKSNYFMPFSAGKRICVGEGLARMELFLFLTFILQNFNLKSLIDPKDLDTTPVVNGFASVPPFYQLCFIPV
Cytochrome P450 2C9 (Homo sapiens), sequence (P11712 whole entry, looked up): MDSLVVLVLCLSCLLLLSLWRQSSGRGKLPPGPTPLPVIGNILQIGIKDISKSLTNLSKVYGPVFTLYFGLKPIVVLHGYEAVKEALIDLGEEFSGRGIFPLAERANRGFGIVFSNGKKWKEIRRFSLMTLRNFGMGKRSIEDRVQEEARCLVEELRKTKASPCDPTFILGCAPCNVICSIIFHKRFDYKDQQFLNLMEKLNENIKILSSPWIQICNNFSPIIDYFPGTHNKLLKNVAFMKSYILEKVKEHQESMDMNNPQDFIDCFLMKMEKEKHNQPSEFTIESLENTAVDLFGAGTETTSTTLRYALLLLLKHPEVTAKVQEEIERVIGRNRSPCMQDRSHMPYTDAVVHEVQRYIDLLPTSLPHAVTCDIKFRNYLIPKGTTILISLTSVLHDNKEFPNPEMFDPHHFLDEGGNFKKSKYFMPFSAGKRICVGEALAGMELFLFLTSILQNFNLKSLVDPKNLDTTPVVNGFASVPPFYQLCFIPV

Turning to `COC(=O)NC(c1ccc(F)cc1)C(C(C)=O)C(=O)OC` (centres undefined), the Potency result in experiment [1] and in experiment [3] was “inactive” in each case. In addition, the activity change, negative = inhibition in experiment [2] was -15% [at 11.4 µM].

In the case of `CCC/C=C/C1C(=O)C2OC2C2(OCC(CC)(CC)CO2)C1CO` (centres undefined), the Potency result in experiment [1] and in experiment [5] was “inactive” each time. Also, the activity change, positive = activation in experiment [4] was -53.3% [at 11.4 µM].

Regarding `C/C(CCC(=O)OC[C@@H]1O[C@H](C#Cc2ccccc2)C=C[C@@H]1Oc1ccc(C)cc1)=N/O[C@@H](C)c1cn([C@H](CO)Cc2ccccc2)nn1`, the Potency in experiment [1] is 3.16 µM (active); in experiment [2], 3.98 µM (active) and 3.16 µM (active); in experiment [3], 3.98 µM (active).

`CCN1C(C)=C(C(=O)OC)C(c2ccccc2)N2C(=O)[C@@]3(C(=O)OC)O[C@@]12C1C(=O)CCCC13` (some centres undefined): the Potency result in experiment [1], in experiment [5] and in experiment [3] was “inactive” in each case. Also, the activity change, positive = activation in experiment [4] was -36.9% [at 11.4 µM].

In the case of `COC(=O)C1=C(C)N(Cc2ccccc2)[C@]23O[C@](C(=O)OC)(C(=O)N2C1c1ccccc1)C1C(=O)N(c2ccccc2)C(=O)C13` (some centres undefined), the Potency entry in experiment [1], in experiment [5] and in experiment [3] was “inactive” in each case. In addition, in experiment [4], the activity change, positive = activation is -42.8% [at 11.4 µM] and -32.3% [at 11.4 µM].

As for `CO[C@H]1COC(=O)C/C=C\[C@H](C)[C@@H](OC)COC(=O)[C@@H](C)COC(=O)C/C=C\[C@@H]1C`, the Potency in experiment [1] is 2.51 µM (active). In addition, the activity change, positive = activation in experiment [4] was -56.2% [at 11.4 µM].

Take `C=CCOC(=O)C(C(C)=O)C(NC(=O)OC)c1ccco1` (centres undefined): the Potency result in experiment [1], in experiment [5] and in experiment [3] was “inactive” throughout. Besides, the activity change, positive = activation in experiment [4] is -42.1% [at 11.4 µM].

Turning to `CC1CCC2C(=O)N3C(CCC(C)[C@@H]3c3ccc(Br)cc3)C(=O)N2C1c1ccc(Br)cc1` (some centres undefined), the Potency in experiment [1] is 3.16 µM (active). The activity change, positive = activation in experiment [4] is -48.7% [at 11.4 µM]. Also, the Potency entry in experiment [5] was “inactive”.

In the case of `COCOc1cc(OC)ccc1C(=O)/C=C\c1ccc2c(c1)OCO2`, the Potency in experiment [1] is 2.51 µM (active); in experiment [5], 3.98 µM (active). The activity change, positive = activation in experiment [4] is -101% [at 11.4 µM].

With `COC(=O)NC(c1cccs1)C(C(C)=O)C(=O)OC` (centres undefined), the Potency result in experiment [1] and in experiment [5] was “inactive” throughout. Further, the activity change, positive = activation in experiment [4] was -34.2% [at 11.4 µM].

For `C[C@@]12CCC3c4ccc(OC5C=CC(c6ccccc6)OC5CO)cc4CCC3C1CCC2=O` (some centres undefined), the Potency result in experiment [1], in experiment [5] and in experiment [3] was “inactive” throughout. Also, the Potency in experiment [4] was 3.16 µM (active).

`CC(C)CCN1CCc2nc(-c3ccccc3)c3c(c2C1)COC(C)C3` (centres undefined): the Potency entry in experiment [1], in experiment [5] and in experiment [3] was “inactive” in each case. For the same molecule, the activity change, positive = activation in experiment [4] was -56% [at 11.4 µM].

As to `O=Cc1ccc(OC2C=CC(C#Cc3ccccc3)OC2CO)cc1` (centres undefined), the Potency in experiment [1] was 2.51 µM (active). The activity change, positive = activation in experiment [4] is -42% [at 11.4 µM]. Moreover, the Potency result in experiment [5] was “inactive”.

Regarding `CCCC/C=C/C(NC(=O)c1ccc(C(F)(F)F)cc1)c1ccccc1` (centres undefined), the Potency in experiment [1] is 2 µM (active). In addition, the Potency entry in experiment [4] was “inactive”.

Consider `COc1ccc(-c2nc3c(c4c2CC(C)OC4)CN(CCC(C)C)CC3)cc1` (centres undefined), for which the Potency result in experiment [1], in experiment [5] and in experiment [3] was “inactive” in each case. Also, the activity change, positive = activation in experiment [4] was -50.4% [at 11.4 µM].

Regarding `CCOC(=O)OCC1OC(c2ccccc2)C=CC1Oc1cccc(N(C)C)c1` (centres undefined), the Potency result in experiment [1] and in experiment [5] was “inactive” in each case. Besides, the activity change, positive = activation in experiment [4] is -50.1% [at 11.4 µM].

Regarding `CCN1C(C)=C(C(=O)OC)C(c2ccccc2)N2C(=O)[C@](O)(C(=O)OC)CC(C#N)=C12` (some centres undefined), the Potency entry in experiment [1], in experiment [5] and in experiment [3] was “inactive” each time. In experiment [4], the activity change, positive = activation is -38.3% [at 11.4 µM].

As to `CC(C)=NOCc1cccc(-c2cc(-c3ccccc3)no2)c1`, the Potency in experiment [1] was 3.98 µM (active). For the same molecule, the activity change, positive = activation in experiment [4] was -40.1% [at 11.4 µM].

Take `COC(=O)C1C(C)OC(=O)NC1c1ccccc1` (centres undefined): the Potency entry in experiment [1] and in experiment [3] was “inactive” in each case. The activity change, negative = inhibition in experiment [2] was -16.6% [at 11.4 µM].

As for `CCC(=O)CC(NC(=O)OC)c1ccccc1` (centres undefined), the Potency entry in experiment [1], in experiment [5] and in experiment [3] was “inactive” throughout. For the same molecule, the activity change, positive = activation in experiment [4] was -34.8% [at 11.4 µM].

With `C=CC[C@@H]1C=C[C@@H](O/N=C\c2ccc(C(=O)N3[C@H](c4ccc(C)cc4)[C@@H](C)CC[C@H]3C(=O)OC)cc2)[C@@H](CO)O1`, the Potency in experiment [1] is 3.98 µM (active). In experiment [4], the activity change, positive = activation is -42.6% [at 11.4 µM].

As to `CO[C@H]1COC(=O)C/C=C\[C@H](C)[C@@H](OC)COC(=O)[C@H](C)COC(=O)C/C=C\[C@@H]1C`, in experiment [1], the Potency entry is “inactive”. Also, the activity change, positive = activation in experiment [4] was -33.7% [at 11.4 µM].

On to `CCCCCCC1=Cc2cc(OC)c(OC)cc2C(C2(C(=O)OCC)CCCC2=O)O1` (centres undefined), for which the Potency entry in experiment [1], in experiment [5] and in experiment [3] was “inactive” each time. Besides, the activity change, positive = activation in experiment [4] is -36.1% [at 11.4 µM].

Consider `COC(=O)C(C(=O)OC)C1O[C@@]23COCCC2(C)C3c2ccccc21` (some centres undefined), for which the Potency result in experiment [1], in experiment [5] and in experiment [3] was “inactive” each time. Besides, the activity change, positive = activation in experiment [4] is -34.9% [at 11.4 µM].

Regarding `CCCCC#CC1C=CC(Oc2cc(OC)c(OC)c(OC)c2)C(CO)O1` (centres undefined), the Potency entry in experiment [1], in experiment [5] and in experiment [3] was “inactive” throughout. In addition, the activity change, positive = activation in experiment [4] was -45% [at 11.4 µM].

`CCN1C(C)=C(C(=O)OC)C(c2ccccc2)N2C(=O)[C@](O)(C(=O)OC)C(c3ccccc3)C(C(C)=O)=C12` (some centres undefined): the Potency entry in experiment [1], in experiment [5] and in experiment [3] was “inactive” each time. For the same molecule, the activity change, positive = activation in experiment [4] was -59.7% [at 11.4 µM].

Turning to `COC(=O)C1=C(C)N(Cc2ccccc2)C2=C(C(C)=O)C[C@@](O)(C(=O)OC)C(=O)N2C1c1ccccc1` (some centres undefined), the Potency entry in experiment [1], in experiment [5] and in experiment [3] was “inactive” throughout. Also, in experiment [4], the activity change, positive = activation was -45.3% [at 11.4 µM] and -48.2% [at 11.4 µM].
